According to PubChem BioAssay:
The source made the active and inactive calls. Unless noted, the rule behind the calls is not given here.

Experiments:
[1] = compounds binding Alexa647 anti-His antibody – biochemical, small-molecule microarray, 635 nm fluorescence, artefact control for SMM control protein annotation, primary screen (AID 1128); conditions: higher = more signal;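 note: score merges feature fluorescence with signal-to-noise for each printed compound spot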
[2] = test system: Human papillomavirus type 1a E7 protein (residues 1-88); test: HPV1a E7 small-molecule binders, primary screen, biochemical, small-molecule microarray, residues 1-88, 635 nm (AID 1129); conditions: small-molecule microarray binding, fluorescence 635 nm; higher = more signal
[3] = biological target: Focal adhesion kinase 1 (Homo sapiens) (UniProt Q05397); test: PTK2 protein binding on printed compound slides – biochemical, small-molecule microarray, 635/667 nm fluorescence, BSA, DTT, primary screen (AID 1130); conditions: 635 nm fluorescence, higher = more signal;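 note: composite of spot emission at 667 nm and signal to noise over triplicate slides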
Focal adhesion kinase 1 (Homo sapiens), sequence (Q05397 whole entry, looked up): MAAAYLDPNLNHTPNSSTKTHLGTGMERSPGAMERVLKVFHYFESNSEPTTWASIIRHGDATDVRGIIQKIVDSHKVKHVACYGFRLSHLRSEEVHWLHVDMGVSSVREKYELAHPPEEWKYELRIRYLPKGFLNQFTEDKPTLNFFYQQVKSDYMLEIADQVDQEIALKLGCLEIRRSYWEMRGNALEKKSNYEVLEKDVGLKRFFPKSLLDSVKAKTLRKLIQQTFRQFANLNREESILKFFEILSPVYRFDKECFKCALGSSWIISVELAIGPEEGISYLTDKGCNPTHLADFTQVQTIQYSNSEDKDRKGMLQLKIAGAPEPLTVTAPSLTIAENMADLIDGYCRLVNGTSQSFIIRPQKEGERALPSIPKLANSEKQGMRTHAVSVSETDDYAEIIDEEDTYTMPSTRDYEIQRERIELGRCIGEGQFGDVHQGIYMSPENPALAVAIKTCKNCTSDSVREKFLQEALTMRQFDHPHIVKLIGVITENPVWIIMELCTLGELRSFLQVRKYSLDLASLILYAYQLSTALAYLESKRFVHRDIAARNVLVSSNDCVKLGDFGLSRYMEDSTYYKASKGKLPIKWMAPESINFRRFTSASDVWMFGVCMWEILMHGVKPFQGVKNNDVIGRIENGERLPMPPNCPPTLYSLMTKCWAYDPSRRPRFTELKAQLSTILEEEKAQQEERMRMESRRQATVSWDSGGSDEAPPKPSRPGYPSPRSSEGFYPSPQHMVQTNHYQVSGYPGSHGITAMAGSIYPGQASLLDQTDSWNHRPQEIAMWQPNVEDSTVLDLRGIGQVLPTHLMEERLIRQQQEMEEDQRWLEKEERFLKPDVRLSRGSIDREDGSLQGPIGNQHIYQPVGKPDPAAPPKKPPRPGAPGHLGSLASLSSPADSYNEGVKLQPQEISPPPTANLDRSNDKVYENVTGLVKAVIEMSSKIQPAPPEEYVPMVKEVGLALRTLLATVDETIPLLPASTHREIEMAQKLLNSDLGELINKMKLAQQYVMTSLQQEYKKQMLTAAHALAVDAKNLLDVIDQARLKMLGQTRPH

[4] = test system: Fibrinogen (Alexa647-labelled); test: Alexa647-fibrinogen binding to printed small molecules – biochemical, small-molecule microarray, 635/667 nm fluorescence, artefact control for SMM control-protein annotation, profiling panel (AID 1131); conditions: fibrinogen-A647 binding fluorescence, higher = more signal;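 note: z-score merges 667 nm fluorescence with per-spot signal-to-noise over triplicate slides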
[5] = biological target: Follistatin (Homo sapiens) (UniProt P19883); test: FST protein binding to printed compounds – biochemical, small-molecule microarray, 635/667 nm fluorescence, primary screen (AID 1132); conditions: 635 nm fluorescence, higher = more signal
Follistatin (Homo sapiens), sequence (P19883 whole entry, looked up): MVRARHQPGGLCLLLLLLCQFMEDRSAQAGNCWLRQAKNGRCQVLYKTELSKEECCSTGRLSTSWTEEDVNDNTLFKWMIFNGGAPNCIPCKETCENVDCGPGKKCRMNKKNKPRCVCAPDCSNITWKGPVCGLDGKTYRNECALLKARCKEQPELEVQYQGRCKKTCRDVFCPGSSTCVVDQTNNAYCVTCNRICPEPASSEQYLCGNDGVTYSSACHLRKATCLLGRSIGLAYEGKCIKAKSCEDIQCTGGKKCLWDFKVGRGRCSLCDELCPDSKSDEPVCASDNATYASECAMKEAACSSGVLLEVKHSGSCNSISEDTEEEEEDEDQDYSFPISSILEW

[6] = biological target: Fibroblast growth factor 2 (Homo sapiens) (UniProt P09038); test: basic fibroblast growth factor binding to printed compounds – biochemical, small-molecule microarray, 635/667 nm fluorescence, primary screen (AID 1133); conditions: FGF2, fluorescence 635/667, higher = more signal
Fibroblast growth factor 2 (Homo sapiens), sequence (P09038 whole entry, looked up): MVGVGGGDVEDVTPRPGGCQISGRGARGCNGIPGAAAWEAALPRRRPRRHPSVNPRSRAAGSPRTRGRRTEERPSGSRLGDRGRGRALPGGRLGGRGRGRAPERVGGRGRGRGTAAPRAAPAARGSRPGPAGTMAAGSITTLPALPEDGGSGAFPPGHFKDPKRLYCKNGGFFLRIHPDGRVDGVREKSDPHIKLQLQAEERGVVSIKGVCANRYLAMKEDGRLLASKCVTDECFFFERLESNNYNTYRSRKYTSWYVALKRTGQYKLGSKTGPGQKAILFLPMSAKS

[7] = JC-1 mitochondrial potential readout, lung cancer cells – cell-based, A549, JC-1 fluorescence, basal, 24 h, 100 nL, profiling panel (AID 1138); conditions: higher = more signal;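 note: A549 lung adenocarcinoma cells under basal conditions with no added stimulus; test concentration not given here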
[8] = test system: Lefty1; test: Lefty1 protein binding to printed compounds – biochemical, small-molecule microarray, 635/667 nm fluorescence, primary screen (AID 1139); conditions: fluorescence 635/667, higher = more signal
[9] = test system: wheat germ agglutinin (Triticum aestivum), Alexa647-labelled; test: Alexa647-WGA lectin binding to printed small molecules – biochemical, small-molecule microarray, 635/667 nm fluorescence, artefact control for SMM control-protein annotation, profiling panel (AID 1140); conditions: WGA-A647 binding, 635 nm fluorescence, higher = more signal;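 note: score merges 667 nm feature emission with signal to noise over triplicate slides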
[10] = biological target: Luciferin 4-monooxygenase (Photinus pyralis) (UniProt P08659); test: inhibition of purified Photinus pyralis luciferase – biochemical, luminescence, purified enzyme, 2006 set, primary screen (AID 1141); conditions: purified firefly luciferase, SteadyGlo luminescence, 30 min; higher = more signal, called active from +8 up or from −8 down;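 note: cell-free assay with purified firefly luciferase at 100 ng per well in PBS; test concentration not given here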
Luciferin 4-monooxygenase (Photinus pyralis), sequence (P08659 whole entry, looked up): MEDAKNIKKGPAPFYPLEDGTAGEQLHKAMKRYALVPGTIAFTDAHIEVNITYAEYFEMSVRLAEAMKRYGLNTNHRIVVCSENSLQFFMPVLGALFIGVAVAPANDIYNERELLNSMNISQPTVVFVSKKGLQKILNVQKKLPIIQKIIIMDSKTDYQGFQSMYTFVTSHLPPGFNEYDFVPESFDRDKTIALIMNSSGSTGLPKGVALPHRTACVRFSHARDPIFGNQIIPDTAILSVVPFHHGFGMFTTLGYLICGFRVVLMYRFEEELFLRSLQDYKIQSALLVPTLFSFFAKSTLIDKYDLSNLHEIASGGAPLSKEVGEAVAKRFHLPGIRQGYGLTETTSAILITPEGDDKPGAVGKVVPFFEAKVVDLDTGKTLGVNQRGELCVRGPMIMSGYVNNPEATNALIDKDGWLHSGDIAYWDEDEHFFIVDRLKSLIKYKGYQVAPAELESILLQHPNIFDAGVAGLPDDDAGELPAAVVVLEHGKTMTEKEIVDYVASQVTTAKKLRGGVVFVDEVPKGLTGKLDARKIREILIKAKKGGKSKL

[11] = test system: Wnt5a (protein binding on small-molecule microarray); test: small molecules binding Wnt5a protein – biophysical, small-molecule microarray, 635/667 nm fluorescence, primary screen (AID 1142); conditions: 635 nm fluorescence, higher = more signal;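 note: fluorescence read at 667 nm with signal to noise per printed feature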
[12] = ATP-based viability of Huh7 replicon cells – cell-based, CellTiter-Glo luminescence, basal, 48 h, cytotoxicity control for HCV replication inhibitor project, primary screen (AID 1143); conditions: higher = more signal, called active from +8 up or from −8 down;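 note: Huh7 hepatoma cells carrying a hepatitis C replication reporter with no stimulus; test concentration not given here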
[13] = Pseudomonas biofilm growth suppression – PAO1 strain, BacTiter-Glo luminescence, LB-PBS, primary screen (AID 1144); conditions: P. aeruginosa PAO1 biofilm, 12 h, higher = more signal
[14] = basal CRE-LacZ reporter activity in PC12 – cell-based, unstimulated, primary screen (AID 1145); conditions: no forskolin, luminescence, 4.5 h, higher = more signal, called active from +8 up or from −8 down
[15] = forskolin-driven CRE-LacZ activity in PC12 – cell-based, CRE-LacZ reporter, forskolin-stimulated, primary screen (AID 1146); conditions: luminescence, 4.5 h, higher = more signal, called active from +8 up or from −8 down;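 note: PC12 cells with 6xCRE LacZ reporter stimulated by forskolin 10 µM; beta-galactosidase reporter signal reflecting CREB driven transcription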
[16] = biological target: Streptavidin (Streptomyces avidinii) (UniProt P22629); test: compounds binding control protein streptavidin – biophysical, small-molecule microarray, 635/667 nm fluorescence, artefact control for SMM compound annotation, primary screen (AID 1147); conditions: higher = more signal;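 note: signal reflects streptavidin binding to arrayed compounds as a control protein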
Streptavidin (Streptomyces avidinii), sequence (P22629 whole entry, looked up): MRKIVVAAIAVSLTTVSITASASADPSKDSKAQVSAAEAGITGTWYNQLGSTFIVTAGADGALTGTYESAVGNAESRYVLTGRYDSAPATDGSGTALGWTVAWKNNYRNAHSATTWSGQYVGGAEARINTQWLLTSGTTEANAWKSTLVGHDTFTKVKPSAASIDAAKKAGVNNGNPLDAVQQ

[17] = probe aInhba binding on compound microarray – biochemical, small-molecule microarray, 635/667 nm fluorescence, primary screen (AID 1148); conditions: higher = more signal;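 note: score merges 667nm spot fluorescence with signal-to-noise for antibody binding to printed compounds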
[18] = biological target: Torsin-1A (Homo sapiens) (UniProt O14656); test: TOR1A wild-type binding on microarray – cell lysate, small-molecule microarray, lysate, 635/667 nm, primary screen (AID 1149); conditions: COS7 hTOR1A-WT lysate, 635 nm fluorescence, higher = more signal
Torsin-1A (Homo sapiens), sequence (O14656 whole entry, looked up): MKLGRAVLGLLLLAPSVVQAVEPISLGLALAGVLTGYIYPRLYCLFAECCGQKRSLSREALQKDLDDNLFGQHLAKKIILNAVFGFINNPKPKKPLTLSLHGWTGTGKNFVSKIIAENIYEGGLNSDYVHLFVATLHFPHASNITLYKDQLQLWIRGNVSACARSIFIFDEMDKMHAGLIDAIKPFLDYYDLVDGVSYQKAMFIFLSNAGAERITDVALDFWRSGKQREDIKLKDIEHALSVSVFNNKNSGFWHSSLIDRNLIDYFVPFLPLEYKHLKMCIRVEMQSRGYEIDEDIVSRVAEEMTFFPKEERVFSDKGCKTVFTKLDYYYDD

[19] = biological target: Torsin-1A (Homo sapiens) (UniProt O14656); test: torsin A mutant lysate binding on microarrays – cell lysate, small-molecule microarray, COS7 lysate, 635/667 nm fluorescence, primary screen (AID 1150); conditions: COS7 hTOR1A mutant lysate, 635 nm fluorescence, higher = more signal;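 note: score pools 667 nm emission and signal to noise measuring lysate protein binding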
[20] = test system: Sonic hedgehog protein (Shh); test: Sonic hedgehog microarray binding compounds – biochemical, small-molecule microarray, 635/667 nm fluorescence, primary screen (AID 1151); conditions: 635 nm fluorescence, higher = more signal;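 note: Shh protein binding to compounds spotted on small-molecule microarray slides; score combines spot fluorescence intensity with signal-to-noise across triplicate slides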

SMILES	composite z-score [1]	composite z-score [2]	composite z-score [3]	composite z-score [4]	composite z-score [5]	composite z-score [6]	z-score [7]	composite z-score [8]	composite z-score [9]	z-score [10]	composite z-score [11]	z-score [12]	z-score [13]	z-score [14]	z-score [15]	composite z-score [16]	composite z-score [17]	composite z-score [18]	composite z-score [19]	composite z-score [20]
COc1ccc(C(O)C2C=CC3C(=O)N(Cc4ccccc4)C(=O)C3N2n2cnnc2)c2ccccc12 (stereo not given)	0.727	0.782	1.77	1.01	0.421	-1.54	-1.08	0.635	0.0261	1.01 (inactive)	-0.795	-3.64 (inactive)	0.038 (inactive)	-0.126 (inactive)	-0.138 (inactive)	-0.677	-0.0136	1.95	0.432	-0.237
CN(C)CCCCNC(=O)[C@H]1C[C@H]2C(=O)N3CCC[C@H]3C(=O)N2[C@H]1c1ccc(O)cc1	-0.268	-1.6	-0.401	-1.05	0.443	-1.01	-0.983	-0.428	-0.534	0.501 (inactive)	-1	-2.49 (inactive)	-1.5 (inactive)	-0.667 (inactive)	-0.942 (inactive)	-1.34	-0.643	-1.3	-1.04	-0.229
O=c1cccc(-c2ccc(C(F)(F)F)cc2)o1	0.728	-0.955	-0.136	-1.1	-0.398	-0.41	0.77	-1.03	-0.399	0.854 (inactive)	-0.281	0.421 (inactive)	0.634 (inactive)	-0.275 (inactive)	-0.145 (inactive)	-0.43	-0.0963	-0.848	-0.476	-0.559
CC=CC(O)C1C=CC2C(=O)N(c3ccccc3)C(=O)C2N1Nc1ccccc1 (stereo not given)	2.25	1.25	0.981	0.915	1.2	0.915	0.714	0.493	1.15	-2.22 (inactive)	0.859	0.973 (inactive)	-1.33 (inactive)	0.0501 (inactive)	-0.741 (inactive)	1	0.337	0.358	0.285	0.0322
CCOC(=O)C[C@H]1[C@H](OC(=O)Cc2ccc3c(c2)OCO3)[C@@H](NC(=O)C2CCCCC2)c2cc(OCCCO)ccc2N1C(=O)c1ccc2ccccc2n1	0.0779	0.684	0.309	0.581	1.39	1.71	-0.678	0.816	-0.176	0.862 (inactive)	0.305	-3.34 (inactive)	-0.273 (inactive)	6.45 (inactive)	0.871 (inactive)	0.658	-0.0361	0.392	0.172	1.39
O=C(O)[C@H]1C[C@H]2C(=O)N3CCC[C@H]3C(=O)N2[C@H]1c1cccc(OCCO)c1	2.79	0.658	-0.525	0.0871	1.32	0.871	1.95	0.232	0.227	-1.97 (inactive)	0.188	-0.716 (inactive)	0.0521 (inactive)	0.818 (inactive)	0.0548 (inactive)	-0.0748	-0.154	0.847	1.57	0.643
Cc1ccc(C(C)CC(O)C2C=CC3C(=O)N(c4ccccc4)C(=O)C3N2Nc2ccc(C(C)C)cc2)o1 (stereo not given)	0.953	1.16	0.423	0.59	0.75	-0.14	-0.678	-0.795	1.15	-0.528 (inactive)	0.301	0.183 (inactive)	-0.203 (inactive)	0.246 (inactive)	0.0702 (inactive)	1.33	0.343	0.216	0.715	0.154
CCOC(=O)C[C@H]1[C@H](OC(=O)c2ccc(-c3ccccc3)cc2)[C@@H](NC(=O)c2ccc3ccccc3c2)c2cc(OCCCO)ccc2N1C(=O)c1ccc2ccccc2n1	0.558	0.921	-0.152	0.735	0.458	-0.141	0.329	0.367	0.209	-0.704 (inactive)	0.0577	0.866 (inactive)	-0.0546 (inactive)	-0.593 (inactive)	-0.611 (inactive)	1.02	0.106	0.138	0.527	0.539
O=C(CS)NCCCCCCNC(=O)[C@@H]1C[C@@H]2C(=O)N3CCC[C@H]3C(=O)N2[C@@H]1c1cccc(OCCO)c1	0.824	1.13	0.459	0.642	1.1	1.59	0.503	0.361	0.832	-0.681 (inactive)	0.939	-0.497 (inactive)	-1.05 (inactive)	-1.35 (inactive)	-1.07 (inactive)	0.283	-0.128	1.19	1.34	1.7
